Data on 71 compounds can be found in ChEMBL document CHEMBL1201862, “PubChem BioAssay data set” (2004).

The campaign covered roughly 400,000 compounds. About 2,100 (0.53%) were called active. Not shown: some 14% with an inconclusive outcome. How the calls were made is not given here. The full list was thinned out, with actives kept by preference.

Sequence of Ataxin-2 (Homo sapiens) (Q99700 whole entry): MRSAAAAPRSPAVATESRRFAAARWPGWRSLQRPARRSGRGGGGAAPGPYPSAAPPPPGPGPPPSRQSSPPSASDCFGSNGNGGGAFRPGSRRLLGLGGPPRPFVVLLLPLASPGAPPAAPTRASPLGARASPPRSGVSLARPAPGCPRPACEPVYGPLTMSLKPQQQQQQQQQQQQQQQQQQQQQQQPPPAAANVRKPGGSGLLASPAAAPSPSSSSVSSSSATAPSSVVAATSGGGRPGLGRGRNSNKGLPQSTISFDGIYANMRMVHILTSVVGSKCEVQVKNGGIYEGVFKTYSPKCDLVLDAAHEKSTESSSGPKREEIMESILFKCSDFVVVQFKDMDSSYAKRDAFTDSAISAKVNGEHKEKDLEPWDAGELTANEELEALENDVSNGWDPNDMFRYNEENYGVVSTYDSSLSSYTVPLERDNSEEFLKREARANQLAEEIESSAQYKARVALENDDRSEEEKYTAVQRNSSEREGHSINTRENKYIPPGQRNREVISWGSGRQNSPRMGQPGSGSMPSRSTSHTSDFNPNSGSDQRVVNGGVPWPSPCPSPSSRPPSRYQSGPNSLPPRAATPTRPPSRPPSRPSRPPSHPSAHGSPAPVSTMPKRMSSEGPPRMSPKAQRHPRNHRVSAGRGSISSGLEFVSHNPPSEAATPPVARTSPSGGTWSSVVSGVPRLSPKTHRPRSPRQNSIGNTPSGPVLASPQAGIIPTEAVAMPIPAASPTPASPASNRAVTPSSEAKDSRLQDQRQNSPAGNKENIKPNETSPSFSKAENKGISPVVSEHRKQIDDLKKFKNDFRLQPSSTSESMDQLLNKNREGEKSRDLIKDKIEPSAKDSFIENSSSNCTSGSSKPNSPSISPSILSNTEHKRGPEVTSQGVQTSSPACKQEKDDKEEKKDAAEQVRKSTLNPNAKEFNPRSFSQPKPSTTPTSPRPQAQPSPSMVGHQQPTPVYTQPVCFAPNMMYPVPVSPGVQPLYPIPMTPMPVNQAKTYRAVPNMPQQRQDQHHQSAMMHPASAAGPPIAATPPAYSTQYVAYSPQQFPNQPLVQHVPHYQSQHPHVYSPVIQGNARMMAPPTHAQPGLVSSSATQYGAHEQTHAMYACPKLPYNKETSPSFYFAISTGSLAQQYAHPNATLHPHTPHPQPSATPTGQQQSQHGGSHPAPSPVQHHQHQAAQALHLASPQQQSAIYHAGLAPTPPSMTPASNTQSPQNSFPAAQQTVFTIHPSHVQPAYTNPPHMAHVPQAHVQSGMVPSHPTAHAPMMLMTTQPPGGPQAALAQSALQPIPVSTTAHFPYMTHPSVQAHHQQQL

This assay concerns the target Ataxin-2 (Homo sapiens) (UniProt Q99700). Kind of assay: qHTS for Inhibitors of ATXN expression. The class given is functional.
`CCOC(=O)N1CCN(S(=O)(=O)c2ccc3c4c(cccc24)C(=O)N3)CC1`: the Potency result was “inactive”.
As for `COc1cccc(NC(=O)CSc2c3c(nc4ccccc24)CCCC3)c1`, the Potency is 35.5 µM (active).
As for `Cc1cc(C)c2nc(NCCCNC(S)=NCCCN(C)C)c(C#N)cc2c1`, the entry is “inactive”; as for `O=C(N/N=C\c1cc(Br)ccc1O)c1ccc(S(=O)(=O)N2CCCCC2)cc1`, “inactive”; as for `O=C1CCC([N+](=O)[O-])C(c2ccc3c(c2)OCO3)N1` (stereo unspecified), “inactive”.
Consider `COC(=O)[C@@]1(Cc2ccc(F)cc2)[C@H]2c3cc(C(=O)N4CCCC4)n(Cc4ccccc4)c3C[C@H]2CN1C(=O)c1ccccc1`, for which the Potency is 25.1 µM (active).
As to `COCc1cc(C)nc2oc(C(=O)c3ccccc3)c(N)c12`, the Potency entry was “inactive”.
In the case of `C=CC[C@H](CC(=O)N(CCO)Cc1ccccc1)C(=O)N[C@@H](COC(=O)[C@@H](CC=C)Cc1ccc(F)cc1)Cc1ccccc1`, the Potency was 28.2 µM (active).
As for `Cc1ccc2nc(Cl)nc(-c3ccccc3)c2c1`, the entry is “inactive”; as for `CCn1nc(C(=O)NNC(=O)c2cc(Cl)ccc2OC)c2ccccc2c1=O`, 39.8 µM (active).
As for `COc1ccccc1[C@@H]1C(c2ccc(F)cc2)=NN(c2ccccc2)[C@H]1C(=O)N1CCOC1=O`, the entry is “inactive”; as for `C=CCOc1c(Br)cc(C2C3=C(CCCC3=O)N(C)C3=C2C(=O)CCC3)cc1OCC`, “inactive”; as for `O=C(CSc1nnc(NC(=O)C2CC2)s1)NCc1cccs1`, “inactive”.
As for `CNc1snc(C)c1C(=O)OCC(=O)N(C)c1ccccc1`, the entry is “inactive”; as for `COc1cccc(/C=C/c2nc(C#N)c(NC3CCCCC3)o2)c1`, “inactive”; as for `O=C(O)c1ccc(NS(=O)(=O)c2ccc(N3CCCC3)c([N+](=O)[O-])c2)cc1`, “inactive”.
Regarding `CCS(=O)(=O)c1ncc(Cl)c(C(=O)Nc2ccccc2OC)n1`, the Potency was 35.5 µM (active).
With `CO/C(O)=C1\C(C)=NC2=C(C(=O)CC(C)(C)C2)C1c1cnn(C)c1C` (stereo unspecified), the Potency entry is “inactive”.
Consider `CCN1CCN(Cc2c(O)ccc3c(C)c(-c4ccccc4)c(=O)oc23)CC1`, for which the Potency result is “inactive”.
As for `C[C@H]1CCCCO[C@@H](CN(C)S(=O)(=O)c2ccc(Cl)cc2)[C@@H](C)CN([C@@H](C)CO)C(=O)c2cc(NS(=O)(=O)c3ccccc3)ccc2O1`, the Potency was 31.6 µM (active).
For the compound `CC(C)c1ccc(NC(=O)c2cc(S(=O)(=O)NCc3ccccc3Cl)ccc2F)cc1`, the Potency was 28.2 µM (active).
Consider `CCOC(=O)c1cc2c(=O)n3ccccc3nc2n(CCCOC)/c1=N\C(C)=O`, for which the Potency result was “inactive”.
With `CCc1ccccc1NC(=O)c1sc2nc(C)cc(C)c2c1N`, the Potency result is “inactive”.
With `NC(=O)c1ccc(NC(=O)c2cc(S(=O)(=O)N3CCCCC3)ccc2N2CCOCC2)cc1`, the Potency entry was “inactive”.
Consider `CCOC(=O)Cn1nc(C)c(NC(=O)COc2ccc([N+](=O)[O-])c(C)c2)c1C`, for which the Potency entry was “inactive”.
As for `CC(=O)Nc1nc2n(n1)C(c1ccccc1)C=C(c1ccccc1)N2` (stereo unspecified), the Potency result was “inactive”.
Under `CCC(C)N(CC(=O)Nc1cccc(C)c1C)C(=O)CCl` (stereo unspecified) stands 7.52 µM (active).
Regarding `CCS(=O)(=O)c1nc(S(=O)(=O)c2ccc(Cl)cc2)c(N2CCN(CCO)CC2)s1`, the Potency entry is “inactive”.
Regarding `CC1(C)C/C(=N\O)C(C(O)c2cccc([N+](=O)[O-])c2)C(C)(C)N1` (stereo unspecified), the Potency entry is “inactive”.
Under `Cc1cc(C)c(C)c(S(=O)(=O)NCc2ccc(C(=O)N3CCN(C)CC3)cc2)c1C` stands “inactive”; under `COc1cccc(-c2ccc3c(N)c(C(=O)Nc4ccccc4C)sc3n2)c1`, “inactive”.
Consider `CCc1nc2ccc(C(=O)Nc3nnc(C)s3)cc2nc1CC`, for which the Potency result was “inactive”.
Consider `O=C(N/N=C/c1ccc(N2CCOCC2)cc1)c1ccccc1NS(=O)(=O)c1cccs1`, for which the Potency entry was “inactive”.
For `CC(Oc1ccccc1Cl)C(=O)N(Cc1cccs1)C1CCS(=O)(=O)C1` (stereo unspecified), the Potency entry was “inactive”.
As for `N#CC1(Nc2cccc(Br)c2)C(=O)Nc2ccccc21` (stereo unspecified), the Potency entry is “inactive”.
Turning to `N=C1C=CC(=C(c2ccc(N)cc2)c2ccc(N)cc2)C=C1`, the Potency was 28.2 µM (active).
Consider `CNC(=O)c1sc(N2N=C3/C(=C\c4ccccc4)CCCC3C2c2ccccc2)nc1C` (stereo unspecified), for which the Potency entry was “inactive”.
In the case of `CCOc1ncccc1C(=O)N(CC)CC(=O)NCc1ccc(Cl)cc1`, the Potency entry was “inactive”.
Turning to `COc1ccc(C2CC(c3ccccc3Cl)=NN2c2ccc(S(N)(=O)=O)cc2)cc1` (stereo unspecified), the Potency result is “inactive”.
For `CC(C)(C)c1ccc(C2=CC(c3ccccc3F)n3ncnc3N2)cc1` (stereo unspecified), the Potency result was “inactive”.
Under `Cc1oc(CC(C)C)cc1C(=O)NCCCC(=O)O` stands “inactive”; under `O=C(CN1C(=O)NC2(CCCCC2)C1=O)Nc1ccc2c(c1)CCC2`, 28.2 µM (active).
Consider `COC(=O)c1ccc(NC(=O)CS(=O)(=O)c2ccccc2)cc1`, for which the Potency result is “inactive”.
As to `Cc1ccccc1CSc1nnc(-c2cnccn2)n1C`, the Potency entry was “inactive”.
As to `Nc1c(C(=O)Nc2ccc(Cl)cc2F)sc2nc(-c3cccs3)ccc12`, the Potency result is “inactive”.
As to `COc1ccc(-c2c(C)c3ccc(O)c(CN4CCN(CCO)CC4)c3oc2=O)cc1OC`, the Potency entry is “inactive”.
Turning to `O=C1C=C(C#Cc2ccc(Oc3ccccc3)cc2)C[C@@H](c2ccc(F)cc2)C1`, the Potency is 28.2 µM (active).
In the case of `NC(=O)c1cc(S(=O)(=O)N2CCCCC2)cs1`, the Potency entry is “inactive”.
As for `C/C(=N\NC(=O)COc1ccc([N+](=O)[O-])cc1)c1ccco1`, the entry is “inactive”; as for `O=C(Cc1cccs1)Nc1ccc(F)c(S(=O)(=O)N2CCOCC2)c1`, “inactive”.
On to `O=C(Cc1cc(=O)oc2cc(O)ccc12)NC(Cc1ccc(Cl)cc1)C(=O)O` (stereo unspecified), for which the Potency result was “inactive”.
Consider `C=CCC[C@H](Cc1ccc(F)cc1)C(=O)OC[C@@H](NC(=O)[C@@H](CC=C)CC(=O)N[C@@H](CO)Cc1ccccc1)C(C)(C)C`, for which the Potency is 39.8 µM (active).
As for `O=C(Nc1ccccc1)NN(C(=O)CCl)c1ccccc1`, the Potency is 22.4 µM (active).
On to `COC(CNC(=O)c1ccc2c3c(onc13)-c1ccccc1C2=O)OC`, for which the Potency was 22.4 µM (active).
For `COC(=O)N1C(=O)[C@@](c2ccccc2)(C2CCCC2)N1C(=O)OC`, the Potency was 17.8 µM (active).
Under `CNS(=O)(=O)c1ccc2c3c(cccc13)C(=O)N2C` stands “inactive”.
As for `O=C(c1cc2c(=O)n3ccccc3nc2s1)N1CCN(Cc2ccc3c(c2)OCO3)CC1`, the entry is “inactive”.
As to `CCOC(=O)C1CCCN(C(=O)c2ccc(Cn3c(=S)[nH]c4cc(C(=O)OC)ccc4c3=O)cc2)C1` (stereo unspecified), the Potency result was “inactive”.
In the case of `Nc1ccc2nn(-c3ccccc3)nc2c1`, the Potency entry is “inactive”.
As for `CCCCCCCN(c1ccccc1)[C@@H]1C[C@H]2CCCC(=O)N3CC[C@@H](C1)[C@@H]23`, the figure is 35.5 µM (active); as for `COc1cccc(/C=C2\SC(=S)N(CCC(=O)NNC(=O)c3ccccc3OC)C2=O)c1`, “inactive”; as for `COC(=O)c1ccc(C(=O)OC)c(NC(=O)Cc2cccs2)c1`, “inactive”.
On to `COc1ccc(C(=O)c2c(N)sc3c2CCN(C(=O)OC(C)(C)C)C3)cc1`, for which the Potency entry was “inactive”.
On to `COC(=O)[C@]12CCCCC=C1N(CCC1=CCCCC1)C(=O)[C@H](CC(=O)NCCc1ccccc1OC)C2`, for which the Potency is 39.8 µM (active).
`CC(NCc1cccc(OCc2ccccc2)c1)C(O)c1ccccc1` (stereo unspecified): the Potency is 25.1 µM (active).
Under `CCOC(=O)CN1C(=O)S/C(=C\c2ccc3c(c2)OCO3)C1=O` stands “inactive”; under `CCN(CC)c1ccc2cc(C#N)c(=O)oc2c1`, “inactive”; under `O=C(CCc1ccccc1)NCC1(c2ccccc2)CCCC1`, “inactive”.
With `CCOC(=O)C(C)(C)N(Cc1cccc(C)c1)S(=O)(=O)c1ccc(Cl)c([N+](=O)[O-])c1`, the Potency is 39.8 µM (active).
`Brc1ccc(COc2ncnc3ccccc23)cc1`: the Potency result is “inactive”.
With `Cc1ccc(S(=O)(=O)Nc2ccccc2/C=N/c2nc3ccccc3n2C)cc1`, the Potency entry was “inactive”.
